According to PubChem BioAssay AID588430 (Broad Institute, 2011):
Potency and affinity values are given separately. Inconclusive results are not listed.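 Rule for the calls: active = compound whose fitted half-maximal inhibition concentration is at most triple the top dose in every replicate run; inconclusive = runs disagree, or flat partial inhibition, or poor curve fit; inactive = every run inactive: flat, opposite effect, or too weak.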

molecular target: Cyclin-dependent kinase 5 activator 1 (Homo sapiens) + Cyclin-dependent kinase 5 (Homo sapiens) (UniProt Q15078+Q00535); test: human CDK5 activity blockade – biochemical, microfluidic mobility shift, dry powder, selectivity assay for GSK-3 alpha inhibitor project, dose response (AID 588430); conditions: CDK5-p25 kinase, Caliper mobility shift, peptide conversion; series mostly up to 35 µM; activity change, negative = inhibition: at the top concentration
Sequence (Q00535 whole entry, looked up): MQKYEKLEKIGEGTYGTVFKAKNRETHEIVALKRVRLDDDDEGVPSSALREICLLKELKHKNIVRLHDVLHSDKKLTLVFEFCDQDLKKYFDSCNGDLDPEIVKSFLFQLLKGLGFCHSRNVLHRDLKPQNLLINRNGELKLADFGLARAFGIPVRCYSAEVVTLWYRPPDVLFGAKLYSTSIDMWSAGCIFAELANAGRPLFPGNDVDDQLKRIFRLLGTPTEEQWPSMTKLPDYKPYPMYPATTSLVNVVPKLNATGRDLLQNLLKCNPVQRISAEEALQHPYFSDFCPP
Sequence (Q15078 whole entry, looked up): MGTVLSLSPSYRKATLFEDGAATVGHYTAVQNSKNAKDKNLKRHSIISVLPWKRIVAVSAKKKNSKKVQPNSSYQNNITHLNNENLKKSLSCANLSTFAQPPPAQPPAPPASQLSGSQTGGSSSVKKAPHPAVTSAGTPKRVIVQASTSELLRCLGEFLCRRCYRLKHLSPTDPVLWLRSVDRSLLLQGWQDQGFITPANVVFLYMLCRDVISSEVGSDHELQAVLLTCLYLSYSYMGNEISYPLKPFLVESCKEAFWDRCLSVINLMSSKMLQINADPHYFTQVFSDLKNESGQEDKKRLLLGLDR

Activity change, negative = inhibition, inactive:
c1ccc(-c2nc(NCCCn3ccnc3)c3ccccc3n2)cc1 -10.4%
CCOC(=O)c1ccc2ncc(C(=O)OCC)c(Nc3ccc(N4CCOCC4)cc3)c2c1 -19.3%
Fc1ccc(CSc2nnc(-c3ccncc3)o2)cc1 -7.17%
COc1ccc(OC)c(/C=N/NC(=O)c2nnn(-c3nonc3N)c2-c2cccs2)c1 -4.98%
Nc1nc(NCCCN2CCOCC2)nc(Nc2cccc(Cl)c2)c1[N+](=O)[O-] -21.5%
O=C(Nc1ccsc1C(=O)NC1CCCCC1)c1ccc(F)cc1 -0.994%
Nc1nonc1-n1nnc(C(=O)N/N=C/c2ccccc2Cl)c1CN1CCOCC1 -8.98%
CN(C)Cc1c(C(=O)N/N=C/c2ccncc2)nnn1-c1nonc1N -19.5%
